From PubChem BioAssay AID602350 (Broad Institute, 2012)
Measured potencies and affinities stand elsewhere. Calls of active or inactive are those of the source.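 Rule for the calls: active = absorbance falls by 30% or more versus neutral controls, with a potency fitted within twice the top valid dose; inconclusive = no clear call, values can overlap the other calls; inactive = change opposite to expected direction, plus the rest.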

Each compound was assayed against Protein disulfide-isomerase (Homo sapiens) (UniProt P07237) (assay: inhibition of PDI-driven insulin aggregation – biochemical, turbidity, absorbance, cherry-picked samples, dose response (AID 602350)). Settings: recombinant PDI insulin aggregation, absorbance 650 nm, 90 min; series mostly up to 19.5 µM.
Protein disulfide-isomerase (Homo sapiens), sequence (P07237 whole entry, looked up): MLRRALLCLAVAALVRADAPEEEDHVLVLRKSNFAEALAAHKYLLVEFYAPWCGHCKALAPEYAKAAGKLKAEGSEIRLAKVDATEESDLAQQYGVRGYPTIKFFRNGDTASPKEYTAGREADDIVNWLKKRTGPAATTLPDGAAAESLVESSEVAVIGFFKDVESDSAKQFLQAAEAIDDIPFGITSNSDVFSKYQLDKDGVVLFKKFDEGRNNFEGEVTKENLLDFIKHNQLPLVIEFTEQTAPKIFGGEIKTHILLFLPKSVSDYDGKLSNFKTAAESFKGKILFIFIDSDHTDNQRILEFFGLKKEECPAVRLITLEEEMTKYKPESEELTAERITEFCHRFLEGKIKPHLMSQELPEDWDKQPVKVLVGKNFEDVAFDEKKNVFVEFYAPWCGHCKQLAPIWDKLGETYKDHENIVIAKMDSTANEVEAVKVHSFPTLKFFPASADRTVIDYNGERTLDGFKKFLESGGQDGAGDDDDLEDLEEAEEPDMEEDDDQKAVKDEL

outcome, inactive:
CCOC(=O)c1c(CN2CCOCC2)n(-c2ccccc2)c2cc(Br)c(O)cc12
CN1CCN(Cc2nc3ccccc3c(=O)n2Cc2nc(-c3ccc4ccccc4c3)cs2)CC1
CC(=O)c1cc(-c2ccccc2)n(CC(=O)Nc2cccc(C)c2)c1C
O=C(NN1CC(C(=O)OCc2ccccc2F)CC1=O)c1ccccc1 (centres undefined)
O=c1cc(CSc2nnnn2-c2ccc(O)cc2)nc2sccn12
COc1cc2c(cc1OC)C(C)N(CC(=O)Nc1ccc(S(=O)(=O)N3CCCC3)cc1)CC2 (centres undefined)
CCOC(=O)c1c(CN(C)C)n(-c2ccccc2)c2cc(Br)c(O)cc12
CC(=O)Nc1cccc(NC(=O)CCc2ccccc2)c1
Cc1noc(C)c1S(=O)(=O)Nc1ccc2c(c1)CC(=O)N([C@@H](C)CO)C[C@@H](C)[C@@H](CN(C)S(=O)(=O)c1ccc(F)cc1)O2
O=C(NCc1ccccc1)c1cc(C2CCCN(C(=O)C3CCCCC3)C2)on1 (centres undefined)
CCN(CC)C(=O)CSc1nnc([C@H](Cc2c[nH]c3ccccc23)NC(=O)OC(C)(C)C)o1
COc1ccc(OC)c2[nH]c(=O)c(CCNC(=O)C(=O)c3c(C)[nH]c4ccccc34)cc12
Cc1ccc2c(c1)Oc1ccc(NC(=O)CCl)cc1C(=O)N2
CCCNC(=O)Cn1c(-c2ccc(F)cc2)cc(C(=O)OCC)c1C
Cc1c(O)ccc2c(CN3CCN(Cc4ccccc4)CC3)cc(=O)oc12
O=C(CCN1C(=O)C2C3C=CC(C4CC34)C2C1=O)Oc1ccccc1 (centres undefined)
CCOc1ccc2nc(SCC(=O)c3ccc(Cl)s3)sc2c1
COC(=O)C(Cc1ccc(O)cc1)N1Cc2ccccc2C1=O (centres undefined)
COc1ccc(N(Cc2cc3cc(OC)ccc3[nH]c2=O)C(=O)C2CCCO2)cc1 (centres undefined)
COc1ccc(N(CC(=O)NCCSC2CCCCC2)S(=O)(=O)c2ccccc2)c(OC)c1
O=C(c1cc([N+](=O)[O-])ccc1N1CCOCC1)N1CCN(c2ccc([N+](=O)[O-])cc2)CC1
COCC(=O)N(C)C1(c2nnnn2CCOC(=O)Nc2ccc(Cl)cc2)CCCCC1
C[C@@H]1CN([C@@H](C)CO)C(=O)Cc2cc(NC(=O)Nc3ccccc3)ccc2O[C@@H]1CN(C)Cc1ccccc1
COc1ccc(C2c3ccc(O)cc3Oc3ncn(Cc4ccco4)c(=N)c32)cc1OC (centres undefined)
NC1=NC[C@H](Cc2ccc(O)cc2)N1CC1CCCCC1
O=C(NCc1cccs1)C1CC(c2ccc(F)cc2)=NO1 (centres undefined)
CC(=O)OCC(=O)NCc1ccc2c(c1)OCO2
CN(C)CCCN(C(=O)c1ccc(S(=O)(=O)N2CCCc3ccccc32)cc1)c1nc2ccc(F)cc2s1
CCOC(=O)c1c(CN2CCN(CCO)CC2)n(C)c2cc(Br)c(OC)cc12
O=C(NCc1ccncc1)Nc1cc(Cl)ccc1Cl
Cc1noc(C)c1S(=O)(=O)Nc1ccc2c(c1)CC(=O)N([C@@H](C)CO)C[C@H](C)[C@@H](CN(C)S(=O)(=O)c1ccc(F)cc1)O2
O=C(Nc1ccccc1)c1cc(C2CCCCN2C(=O)c2ccccc2)on1 (centres undefined)
O=C(Nc1nccs1)c1ccc(-c2ccccc2[N+](=O)[O-])o1
COc1ccc(S(=O)(=O)NC(C)C(=O)Nc2ccccc2F)cc1 (centres undefined)
CC12CCC3c4ccc(O)cc4CCC3C1CCC2=O (centres undefined)
CN(C)S(=O)(=O)c1ccc(C(=O)Nc2ccc3nc(N4CCOCC4)sc3c2)cc1
CCOc1cc(/C=C/C(=O)c2ccc(O)cc2)ccc1OCC(=O)N(C)C
Cc1cc(C)c(C)c(S(=O)(=O)N2CCC(C(=O)N(C)Cc3nc4ccccc4c(=O)[nH]3)CC2)c1C
O=C1N[C@@H](Cc2c[nH]c3ccccc23)COC(=O)[C@@H](Cc2ccc(F)cc2)C/C=C\C[C@H]1CC(=O)N(CCO)Cc1ccccc1
